Reference: article PMC4081100, “A DNA-binding-site landscape and regulatory network analysis for NAC transcription factors in Arabidopsis thaliana”

Tests used:
Assay in all cases: universal protein binding microarray (PBM); transcription factors of Arabidopsis thaliana; high values mean tight binding
GST-ANAC092(1-176) = biological target: T1, GST-ANAC092(1-176) (Arabidopsis thaliana, UniProt Q9FKA0 1-176); conditions: protein: recombinant; tags: GST; chain copies: 2; dsDNA, one strand shown
T1 sequence: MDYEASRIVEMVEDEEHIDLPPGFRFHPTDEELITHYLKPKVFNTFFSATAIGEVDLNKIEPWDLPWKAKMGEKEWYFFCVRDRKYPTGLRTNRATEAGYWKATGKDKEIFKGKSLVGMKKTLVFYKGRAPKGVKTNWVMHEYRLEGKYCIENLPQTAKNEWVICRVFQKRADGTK
How it was run: (§1)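 Each value is a normalised enrichment score (E-score) describing binding. The GST-tagged proteins, NAC-domain, full-length or DNA-binding-domain, were induced in cells (zinc-finger proteins with zinc acetate added) and purified on glutathione–Sepharose 4B. They were applied at 200 to 500 nM final, in duplicate, to double-stranded custom all-10-mer Agilent 4 × 180K arrays, and gapped and ungapped 8-mers were scored.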

GST-NTL6(1-168) = GST-NTL6(1-168) (Arabidopsis thaliana, UniProt Q9SCK6 1-168); conditions: protein: recombinant; tags: GST; chain copies: 2; dsDNA, one strand shown
Sequence of GST-NTL6(1-168) (Q9SCK6 1-168): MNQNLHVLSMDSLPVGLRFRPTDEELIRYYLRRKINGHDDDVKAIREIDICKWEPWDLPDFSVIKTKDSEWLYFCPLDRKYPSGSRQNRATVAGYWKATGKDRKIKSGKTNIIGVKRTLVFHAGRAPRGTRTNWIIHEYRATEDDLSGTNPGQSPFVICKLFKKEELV
How it was run: as §1

GST-ANAC055(1-171) = biological target: T2, GST-ANAC055(1-171) (Arabidopsis thaliana, UniProt Q9LDY8 1-171); conditions: protein: recombinant; tags: GST; chain copies: 2; dsDNA, one strand shown
T2 sequence: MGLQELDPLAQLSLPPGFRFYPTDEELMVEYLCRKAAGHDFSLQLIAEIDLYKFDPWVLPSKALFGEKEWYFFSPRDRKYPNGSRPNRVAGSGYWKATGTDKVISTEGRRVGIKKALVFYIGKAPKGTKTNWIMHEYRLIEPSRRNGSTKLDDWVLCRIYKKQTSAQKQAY
How it was run: as §1

GST-ATAF1 NAC domain = biological target: T3, GST-ATAF1 NAC domain (Arabidopsis thaliana, UniProt Q39013 7-158); conditions: protein: recombinant; tags: GST; chain copies: 2; dsDNA, one strand shown
T3 sequence: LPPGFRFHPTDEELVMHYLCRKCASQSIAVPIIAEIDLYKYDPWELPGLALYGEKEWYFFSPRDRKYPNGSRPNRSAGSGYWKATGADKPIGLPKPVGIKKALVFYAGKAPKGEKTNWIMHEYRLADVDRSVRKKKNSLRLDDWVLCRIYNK
How it was run: as §1

[1] = biological target: T4, GST-ANAC092(1-285) full length (Arabidopsis thaliana, UniProt Q9FKA0 1-285); conditions: protein: recombinant; tags: GST; chain copies: 2; dsDNA, one strand shown
T4 sequence: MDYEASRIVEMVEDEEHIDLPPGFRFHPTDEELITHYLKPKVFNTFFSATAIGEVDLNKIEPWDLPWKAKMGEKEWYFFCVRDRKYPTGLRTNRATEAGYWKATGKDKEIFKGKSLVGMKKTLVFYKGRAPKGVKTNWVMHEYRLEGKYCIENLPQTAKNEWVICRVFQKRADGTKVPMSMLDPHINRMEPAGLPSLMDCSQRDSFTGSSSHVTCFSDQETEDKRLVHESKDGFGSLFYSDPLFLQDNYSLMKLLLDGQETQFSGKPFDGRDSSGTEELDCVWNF
How it was run: as §1

GST-VND3 NAC domain = biological target: T5, GST-VND3 NAC domain (Arabidopsis thaliana, UniProt Q9FH59 12-162); conditions: protein: recombinant; tags: GST; chain copies: 2; dsDNA, one strand shown
T5 sequence: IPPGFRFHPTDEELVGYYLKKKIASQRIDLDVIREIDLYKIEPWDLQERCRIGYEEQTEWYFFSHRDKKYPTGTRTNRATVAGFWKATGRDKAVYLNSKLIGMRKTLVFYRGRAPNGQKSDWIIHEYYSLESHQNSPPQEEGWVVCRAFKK
How it was run: as §1

GST-VND7 NAC domain = biological target: T6, GST-VND7 NAC domain (Arabidopsis thaliana, UniProt Q9C8W9 9-158); conditions: protein: recombinant; tags: GST; chain copies: 2; dsDNA, one strand shown
T6 sequence: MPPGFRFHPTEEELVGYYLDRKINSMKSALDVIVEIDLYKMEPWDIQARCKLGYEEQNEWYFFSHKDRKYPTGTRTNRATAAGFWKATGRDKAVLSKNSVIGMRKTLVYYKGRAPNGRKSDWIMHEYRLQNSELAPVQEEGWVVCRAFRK
How it was run: as §1

GST-WRKY1(266-371) = GST-WRKY1(266-371) (Arabidopsis thaliana, UniProt Q9SI37 266-371); conditions: protein: recombinant; tags: GST; dsDNA, one strand shown
Sequence of GST-WRKY1(266-371) (Q9SI37 266-371): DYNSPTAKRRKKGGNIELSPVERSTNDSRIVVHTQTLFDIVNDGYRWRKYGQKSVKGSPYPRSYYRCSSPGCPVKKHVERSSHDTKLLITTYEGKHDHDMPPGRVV
How it was run: as §1

GST-NST2(1-184) = biological target: T7, GST-NST2(1-184) (Arabidopsis thaliana, UniProt Q9M274 1-184); conditions: protein: recombinant; tags: GST; chain copies: 2; dsDNA, one strand shown
T7 sequence: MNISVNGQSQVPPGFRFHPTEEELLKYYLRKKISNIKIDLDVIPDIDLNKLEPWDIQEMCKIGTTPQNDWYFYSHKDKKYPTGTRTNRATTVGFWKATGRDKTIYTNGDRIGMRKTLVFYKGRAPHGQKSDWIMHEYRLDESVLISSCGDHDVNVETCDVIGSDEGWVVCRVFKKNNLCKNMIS
How it was run: as §1

GST-SND1(1-203) = biological target: T8, GST-SND1(1-203) (Arabidopsis thaliana, UniProt Q9LPI7 1-203); conditions: protein: recombinant; tags: GST; chain copies: 2; dsDNA, one strand shown
T8 sequence: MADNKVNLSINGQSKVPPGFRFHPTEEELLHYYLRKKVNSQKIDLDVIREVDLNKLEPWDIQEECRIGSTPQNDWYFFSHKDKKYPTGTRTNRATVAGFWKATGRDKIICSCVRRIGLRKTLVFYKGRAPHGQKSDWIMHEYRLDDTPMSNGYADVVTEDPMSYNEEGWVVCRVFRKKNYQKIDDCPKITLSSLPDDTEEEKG
How it was run: as §1

GST-ANAC019 NAC domain = biological target: T9, GST-ANAC019 NAC domain (Arabidopsis thaliana, UniProt Q9C932 14-162); conditions: protein: recombinant; tags: GST; chain copies: 2; dsDNA, one strand shown
T9 sequence: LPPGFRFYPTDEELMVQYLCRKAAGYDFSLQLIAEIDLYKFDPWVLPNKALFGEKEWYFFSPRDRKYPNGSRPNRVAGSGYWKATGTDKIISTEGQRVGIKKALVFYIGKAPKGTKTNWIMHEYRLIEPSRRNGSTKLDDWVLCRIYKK
How it was run: as §1

GST-NAP(1-166) = biological target: T10, GST-NAP(1-166) (Arabidopsis thaliana, UniProt O49255 1-166); conditions: protein: recombinant; tags: GST; chain copies: 2; dsDNA, one strand shown
T10 sequence: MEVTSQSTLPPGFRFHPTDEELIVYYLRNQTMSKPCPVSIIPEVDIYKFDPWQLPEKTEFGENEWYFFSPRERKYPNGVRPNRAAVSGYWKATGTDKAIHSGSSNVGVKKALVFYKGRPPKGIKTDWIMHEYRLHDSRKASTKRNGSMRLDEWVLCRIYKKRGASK
How it was run: as §1

GST-NTL8 NAC domain = biological target: T11, GST-NTL8 NAC domain (Arabidopsis thaliana, UniProt Q9XIN7 14-156); conditions: protein: recombinant; tags: GST; chain copies: 2; dsDNA, one strand shown
T11 sequence: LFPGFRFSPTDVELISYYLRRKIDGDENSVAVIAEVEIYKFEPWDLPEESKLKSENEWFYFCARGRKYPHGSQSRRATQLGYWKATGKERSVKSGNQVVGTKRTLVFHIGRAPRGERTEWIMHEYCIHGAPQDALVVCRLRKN
How it was run: as §1

Sequence | binding signal (GST-ANAC092(1-176)) | binding signal (GST-NTL6(1-168)) | binding signal (GST-ANAC055(1-171)) | binding signal (GST-ATAF1 NAC domain) | binding signal [1] | binding signal (GST-VND3 NAC domain) | binding signal (GST-VND7 NAC domain) | binding signal (GST-WRKY1(266-371)) | binding signal (GST-NST2(1-184)) | binding signal (GST-SND1(1-203)) | binding signal (GST-ANAC019 NAC domain) | binding signal (GST-NAP(1-166)) | binding signal (GST-NTL8 NAC domain)
CTTTTGAC | 0.158 E-score | 0.0997 E-score | 0.114 E-score | 0.168 E-score | 0.0903 E-score | 0.12 E-score | 0.101 E-score | 0.448 E-score |  |  |  |  | 
ACTCAACC | 0.366 E-score |  | 0.0786 E-score | 0.117 E-score | 0.408 E-score |  |  |  | 0.221 E-score | 0.381 E-score |  |  | 
CACGCCAG | 0.385 E-score |  |  |  | 0.429 E-score |  |  |  |  | 0.178 E-score | 0.0856 E-score |  | 
ACACGACT | 0.104 E-score |  | 0.364 E-score | 0.336 E-score | 0.171 E-score | 0.309 E-score | 0.265 E-score | 0.312 E-score | 0.19 E-score |  | 0.411 E-score | 0.179 E-score | 
ATCGCGTG | 0.382 E-score |  |  |  | 0.441 E-score |  |  |  | 0.135 E-score | 0.266 E-score |  |  | 
CACGCGAA | 0.343 E-score | 0.17 E-score | 0.0997 E-score |  | 0.402 E-score |  |  |  | 0.188 E-score | 0.213 E-score |  |  | 0.0576 E-score
ACGGCAGT | 0.207 E-score |  | 0.311 E-score | 0.212 E-score | 0.263 E-score | 0.342 E-score | 0.238 E-score | 0.0779 E-score | 0.138 E-score |  | 0.418 E-score | 0.0813 E-score | 
GAGGAAAC | 0.0974 E-score |  |  | 0.0627 E-score | 0.0772 E-score |  |  |  |  | 0.099 E-score |  | 0.0571 E-score | 0.465 E-score
GCACTCAA | 0.391 E-score |  |  | 0.0807 E-score | 0.426 E-score |  |  |  | 0.196 E-score | 0.263 E-score |  |  | 0.0643 E-score
CTACGCGA |  |  |  |  | 0.177 E-score |  |  |  | 0.0539 E-score | 0.417 E-score |  |  | 
AAGTCAAA | 0.0569 E-score | 0.135 E-score |  | 0.16 E-score |  | 0.0889 E-score | 0.106 E-score | 0.488 E-score | 0.0885 E-score |  | 0.084 E-score | 0.102 E-score | 
ACAGTCAA | 0.141 E-score |  | 0.0601 E-score | 0.081 E-score | 0.0848 E-score | 0.0711 E-score | 0.0752 E-score | 0.477 E-score |  |  |  | 0.0868 E-score | 0.164 E-score
